In the antibiotic and cytotoxicity screens of Wong et al. (2023) one finds cytotoxicity call data, which are given here for 65 compounds.

Structures are written as SMILES. Out of some 39,000 compounds screened, about 3,300 (8.5%) were called active. For the sample, actives were picked, then their nearest neighbours and some compounds at random.

The subject of this experiment is HepG2. Nature of the experiment: cytotoxicity call (relative viability < 0.9). The note with it: 10 µM.
On to `Cc1ccc(S(=O)(=O)N(C)C[C@@H]2OCCCC[C@@H](C)Oc3ccc(NC(=O)Nc4ccccc4)cc3C(=O)N([C@@H](C)CO)C[C@@H]2C)cc1`, for which the cytotoxicity call is “inactive”. For the compound `COc1ccc(NC(=O)Nc2cccc3c2O[C@@H](CN(C)Cc2ccc(Oc4ccccc4)cc2)[C@H](C)CN([C@H](C)CO)C3=O)cc1`, the cytotoxicity call was “inactive”. Regarding `C[C@@H]1CN([C@H](C)CO)C(=O)Cc2cc(NC(=O)Cc3cn(C)c4ccccc34)ccc2O[C@@H]1CN(C)Cc1ccc(-c2ccccc2)cc1`, the cytotoxicity call was “active”. As for `Nc1nc(S)c2nc[nH]c2n1`, the cytotoxicity call was “active”.

As for `N#Cc1ccccc1C#CCO`, the cytotoxicity call was “inactive”. Regarding `COc1ccc(CN(C)C[C@H]2OCCCC[C@H](C)Oc3ccc(NS(=O)(=O)c4ccc(C)cc4)cc3C(=O)N([C@@H](C)CO)C[C@H]2C)cc1`, the cytotoxicity call is “inactive”. The entry for `COc1ccc(CN(C)C[C@@H]2OCCCC[C@@H](C)Oc3ccc(NS(=O)(=O)c4ccc(OC)cc4)cc3C(=O)N([C@@H](C)CO)C[C@H]2C)cc1` is “inactive”.

Consider `COc1ccc(NC(=O)N(C)C[C@H]2OCCCC[C@@H](C)Oc3ccc(NC(=O)Cc4ccccc4)cc3C(=O)N([C@@H](C)CO)C[C@H]2C)cc1`, for which the cytotoxicity call was “inactive”.

Consider `C[C@H](CO)N1C[C@H](C)[C@H](CN(C)C(=O)C2CCOCC2)Oc2ncc(C#Cc3cccc(F)c3)cc2C1=O`, for which the cytotoxicity call was “inactive”. The entry for `CC(C)NC(=O)N(C)C[C@@H]1Oc2c(NC(=O)C3CCCCC3)cccc2C(=O)N([C@@H](C)CO)C[C@@H]1C` is “active”; for `O=C1OC2(c3ccccc31)c1cc(I)c(O)c(I)c1Oc1c2cc(I)c(O)c1I` it is “active”.

Consider `COc1ccc(CN(C)C[C@@H]2Oc3ccc(NC(=O)Nc4cccc5ccccc45)cc3CC(=O)N([C@@H](C)CO)C[C@@H]2C)cc1`, for which the cytotoxicity call is “active”.

Regarding `C[C@@H]1CN([C@@H](C)CO)C(=O)Cc2cc(NC(=O)Nc3ccc(C(F)(F)F)cc3)ccc2O[C@H]1CN(C)Cc1ccc(Oc2ccccc2)cc1`, the cytotoxicity call is “inactive”. Regarding `O=C1O[C@@H](c2ccccc2)[C@@H](c2ccccc2)N2[C@@H](c3ccc(O)cc3)[C@]3(C(=O)Nc4ccc(C#CC5=CCCCC5)cc43)[C@@H](C(=O)O)[C@H]12`, the cytotoxicity call is “inactive”. Consider `OC[C@H]1CC[C@@H]2O[C@H](CCc3ccc(C#Cc4ccccc4)cc3)[C@H](n3cc(-c4ccccc4)nn3)C[C@@H]2O1`, for which the cytotoxicity call is “inactive”.

With `O=C(C[C@@H]1C[C@@H]2c3cc(NC(=O)NC4CCCC4)ccc3O[C@@H]2[C@@H](CO)O1)NCCN1CCCCC1`, the cytotoxicity call is “inactive”. On to `Cc1cc(C2CCCCC2)n(O)c(=O)c1.NCCO`, for which the cytotoxicity call is “active”.

Turning to `CC1=C(C(=O)OCCN(Cc2ccccc2)c2ccccc2)[C@@H](c2cccc([N+](=O)[O-])c2)C(P2(=O)OCC(C)(C)CO2)=C(C)N1.CCO.Cl`, the cytotoxicity call was “inactive”. Under `COc1ccc(S(=O)(=O)Nc2cccc3c2O[C@@H](CN(C)C(=O)Nc2cccc4ccccc24)[C@H](C)CN([C@H](C)CO)C3=O)cc1` stands “inactive”. The entry for `C[C@@H]1CCCCO[C@@H](CN(C)C(=O)NC2CCCCC2)[C@H](C)CN([C@H](C)CO)C(=O)c2cc(NS(=O)(=O)c3ccc(F)cc3)ccc2O1` is “inactive”. Under `O=S1(=O)C[C@H](NC[C@H]2C[C@@H]3C=C[C@H]2C3)[C@@H](O)C1` stands “inactive”; under `Cc1sccc1-c1csc(N)n1`, “inactive”; under `Cc1ccc(S(=O)(=O)N(C)C[C@H]2Oc3ccc(NC(=O)CCCN(C)C)cc3C(=O)N([C@@H](C)CO)C[C@H]2C)cc1`, “inactive”. In the case of `C[C@@H]1CN([C@@H](C)CO)C(=O)c2cc(NC(=O)c3ccccc3)ccc2O[C@@H](C)CCCCO[C@H]1CN(C)Cc1ccccc1`, the cytotoxicity call is “inactive”. Consider `Cc1noc(C)c1S(=O)(=O)N(C)C[C@@H]1Oc2ccc(NC(=O)Cc3ccccc3)cc2CC(=O)N([C@@H](C)CO)C[C@H]1C`, for which the cytotoxicity call was “inactive”. Turning to `Cc1noc(C)c1NC(=O)N(C)C[C@@H]1Oc2ccc(NC(=O)c3ccncc3)cc2CC(=O)N([C@@H](C)CO)C[C@H]1C`, the cytotoxicity call is “inactive”. Under `Cc1ccc(S(=O)(=O)Nc2ccc3c(c2)C(=O)N([C@H](C)CO)C[C@@H](C)[C@@H](CN(C)C(=O)c2ccccc2)OCCCC[C@@H](C)O3)cc1` stands “inactive”. The entry for `C[C@@H]1CN([C@H](C)CO)C(=O)c2cccc(NC(=O)Nc3ccc(C(F)(F)F)cc3)c2O[C@@H]1CN(C)Cc1ccc(Cl)c(Cl)c1` is “active”; for `C[C@@H]1CN([C@@H](C)CO)C(=O)c2cc(NC(=O)CCN3CCOCC3)ccc2O[C@H]1CN(C)C(=O)Nc1ccc2c(c1)OCO2` it is “inactive”. The entry for `Cc1noc(C)c1NC(=O)N(C)C[C@H]1Oc2ccc(NC(=O)c3ccncc3)cc2CC(=O)N([C@H](C)CO)C[C@H]1C` is “inactive”; for `c1ccc2c(-c3cn[nH]c3)ccnc2c1` it is “inactive”. For `COc1cccc(NC(=O)N(C)C[C@@H]2Oc3ncc(C#Cc4ccncc4)cc3C(=O)N([C@@H](C)CO)C[C@H]2C)c1`, the cytotoxicity call was “inactive”. With `CCOC(=O)N[C@H]1CCS(=O)(=O)C1`, the cytotoxicity call is “inactive”.

As for `C[C@H](CO)N1C[C@H](C)[C@@H](CN(C)Cc2ccc(C(=O)O)cc2)OCCCC[C@H](C)Oc2ccc(NS(=O)(=O)c3ccccc3)cc2C1=O`, the cytotoxicity call was “inactive”. Under `C[C@@H]1CN([C@@H](C)CO)C(=O)Cc2cc(NC(=O)Nc3ccc(C(F)(F)F)cc3)ccc2O[C@H]1CN(C)Cc1ccc(Cl)c(Cl)c1` stands “active”; under `Cc1noc(C)c1NC(=O)Nc1ccc2c(c1)C(=O)N([C@@H](C)CO)C[C@@H](C)[C@@H](CN(C)Cc1ccc3c(c1)OCO3)OCCCC[C@H](C)O2`, “inactive”; under `CC(C)CC#Cc1ccc2c(c1)O[C@@H](CN(C)CC1CCOCC1)[C@@H](C)CN([C@H](C)CO)S2(=O)=O`, “inactive”. The entry for `O=C(O)CCC(=O)c1ccc(-c2ccccc2)cc1` is “inactive”; for `CC(C)NC(=O)Nc1ccc2c(c1)C(=O)N([C@H](C)CO)C[C@@H](C)[C@@H](CN(C)Cc1ccc(C(F)(F)F)cc1)OCCCC[C@H](C)O2` it is “inactive”; for `O=C(O[C@@H]1O[C@@H]2COC(=O)c3cc(O)c(O)c(O)c3-c3c(cc(O)c(O)c3O)C(=O)O[C@H]2[C@H](OC(=O)c2cc(O)c(O)c(O)c2)[C@H]1OC(=O)c1cc(O)c(O)c(O)c1)c1cc(O)c(O)c(O)c1` it is “active”. As to `O=C(C[C@@H]1C=C[C@H](NC(=O)C2CC2)[C@@H](CO)O1)NCCCN1CCOCC1`, the cytotoxicity call is “inactive”. Under `C[C@H]1CN([C@@H](C)CO)C(=O)c2cccc(NC(=O)Nc3ccc(C(F)(F)F)cc3)c2O[C@H]1CN(C)Cc1ccc2c(c1)OCO2` stands “inactive”. The entry for `C[C@@H]1CN([C@@H](C)CO)C(=O)Cc2cc(NS(=O)(=O)c3cccs3)ccc2O[C@H]1CN(C)Cc1ccncc1` is “inactive”. `COc1ccc(S(=O)(=O)N(C)C[C@@H]2Oc3cc(Br)ccc3S(=O)(=O)N([C@H](C)CO)C[C@@H]2C)cc1`: the cytotoxicity call is “inactive”. The entry for `C[C@@H]1CCCCO[C@H](CN(C)S(=O)(=O)c2cccs2)[C@@H](C)CN([C@@H](C)CO)C(=O)c2cc(NC(=O)Nc3ccc(F)cc3)ccc2O1` is “inactive”. For `Cc1cc(C(=O)Nc2cccc3c2O[C@@H](CN(C)S(=O)(=O)c2cccs2)[C@@H](C)CN([C@@H](C)CO)C3=O)n(C)n1`, the cytotoxicity call is “inactive”. Consider `Nc1ccccc1C(=O)N[C@H]1CCCCNC1=O`, for which the cytotoxicity call is “inactive”. Under `C[C@H]1CN([C@@H](C)CO)C(=O)c2cc(NS(=O)(=O)c3cccs3)ccc2O[C@H]1CN(C)S(C)(=O)=O` stands “inactive”. As to `C[C@@H]1CN([C@H](C)CO)C(=O)c2cc(NC(=O)Nc3ccc(F)cc3)ccc2O[C@@H](C)CCCCO[C@H]1CN(C)C(=O)NC1CCCCC1`, the cytotoxicity call is “inactive”.

On to `C[C@H](CO)N1C[C@H](C)[C@@H](CN(C)S(C)(=O)=O)Oc2ccc(NC(=O)CCC(F)(F)F)cc2CC1=O`, for which the cytotoxicity call is “inactive”. The entry for `Cc1ccc(S(=O)(=O)N2C[C@H](O)COC[C@@H]3O[C@H](CC(=O)NCc4ccc5c(c4)OCO5)CC[C@H]32)cc1` is “active”; for `COc1ccc2c3c(n(c2c1)C)[C@@H](CO)N(Cc1cc(cc(c1)OC)OC)C[C@]13CN(C1)C(=O)CN1CCOCC1` it is “inactive”; for `O=C(NCC(O)CO)c1c(I)c(C(=O)NCC(O)CO)c(I)c(N(CCO)C(=O)CO)c1I` (stereo not given) it is “active”. The entry for `C[C@@H]1CCCCO[C@@H](CN(C)C(=O)Nc2cccc3ccccc23)[C@H](C)CN([C@@H](C)CO)C(=O)c2cc(NC(=O)C3CCCCC3)ccc2O1` is “inactive”; for `COc1ccc2c3c([nH]c2c1)[C@@H](CO)N(C[C@]13CCN(CC1)CC1CCCCC1)C(=O)Nc1c(noc1C)C` it is “inactive”; for `C[C@H](CO)N1C[C@H](C)[C@@H](CN(C)Cc2ccc(Oc3ccccc3)cc2)Oc2ccc(NS(=O)(=O)c3ccccc3)cc2CC1=O` it is “inactive”. Under `C[C@H](CO)N1C[C@H](C)[C@@H](CN(C)C(=O)Nc2cccc(C(F)(F)F)c2)OCc2ccccc2-c2c(n(C)c3ccccc23)C1=O` stands “inactive”; under `C=CCC[C@@H](Cc1ccc(F)cc1)C(=O)OC[C@@H](Cc1c[nH]c2ccccc12)NC(=O)[C@@H](CC=C)CC(=O)N[C@@H](CO)Cc1ccccc1`, “inactive”; under `C[C@H]1CC/C=C\[C@H]2O[C@@]34C=CCN(CCN5CCOCC5)C(=O)[C@H]3N(CCCO)C(=O)[C@@H]4[C@@H]2C(=O)O1`, “inactive”.

Take `C[C@@H]1CN([C@H](C)CO)C(=O)Cc2cc(NC(=O)Nc3cccc4ccccc34)ccc2O[C@H]1CN(C)C(=O)Nc1ccc(C(F)(F)F)cc1`: the cytotoxicity call was “inactive”. Under `COCC(=O)N1C[C@H](C)[C@@H](OC)CN(C)C(=O)c2ccc(NC(=O)c3ccc(OC)cc3)cc2OC[C@H]1C` stands “inactive”. `CC[C@H](C)[C@H](N)C1=N[C@H](C(=O)N[C@@H](CC(C)C)C(=O)N[C@H](CCC(=O)O)C(=O)N[C@H](C(=O)N[C@H]2CCCCNC(=O)[C@H](CC(N)=O)NC(=O)[C@@H](CC(=O)O)NC(=O)[C@H](Cc3cnc[nH]3)NC(=O)[C@@H](Cc3ccccc3)NC(=O)[C@H]([C@@H](C)CC)NC(=O)[C@@H](CCCN)NC2=O)[C@@H](C)CC)CS1`: the cytotoxicity call was “inactive”.

On to `CO[C@H]1/C=C\C=C(/C)C(=O)NC2=CC(=O)C(NCCN(C)C)=C(C[C@@H](C)C[C@H](OC)[C@H](O)[C@@H](C)/C=C(\C)[C@@H]1OC(N)=O)C2=O`, for which the cytotoxicity call was “active”. Under `CN1CCN(C(=O)C[C@H]2CC[C@H]3[C@@H](COC[C@H](O)CN3CC3CCCC3)O2)CC1` stands “inactive”. The entry for `CC(C)CCCC(=O)N[C@@H](CCNCS(=O)(=O)O)C(=O)N[C@H](C(=O)N[C@@H](CCNCS(=O)(=O)O)C(=O)N[C@H]1CCNC(=O)[C@H]([C@@H](C)O)NC(=O)[C@H](CCNCS(=O)(=O)O)NC(=O)[C@H](CCNCS(=O)(=O)O)NC(=O)[C@H](CC(C)C)NC(=O)[C@H](CC(C)C)NC(=O)[C@H](CCNCS(=O)(=O)O)NC1=O)[C@@H](C)O` is “inactive”.
